SMILES strings stand for the structures. Where “and” joins values, the source holds several entries; their conditions need not be identical. Equal entries are not always repeated. About 83,000 compounds went through this panel and 20% of them were active in at least one assay; those are over-represented in the sample as a whole.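 For each line, cells grew in 96-well plates with the test compound present at a single concentration for 48 hours.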 Unmarked numbers belong to inactive results. Calls of active or inactive are those of the source. How the source made its calls: active means growth percent below 10; inactive means the rest.

The subject of this assay is HL-60(TB) leukemia. Nature of the assay: NCI-60 one-dose screen, 48 h (100 = growth as untreated, 0 = no growth, -100 = all killed). The following applies: 10 µM unless noted.
Turning to `COc1ccc(C(=O)COc2ccc(/C=C3\Oc4ccccc4C3=O)cc2)cc1`, the growth was 76%.

In the case of `CCN(CC)C(=O)C1CCN(C(=O)c2ccccc2)CC1`, the growth was 89.3%.

`CC(=O)Nc1ccc(S(=O)(=O)N2C(=O)CCC2C(=O)Nc2ccccc2)cc1` (configuration not stated): the growth was 25.1%.

For `COc1ccc(S(=O)(=O)ON=C2C=C(C)C(=O)C(C)=C2)cc1`, the growth was 43.7%.

Turning to `O=c1oc2ccc([N+](=O)[O-])cc2cc1Br`, the growth was 105%.

Take `CCNC(=O)CCCCC(=O)c1c(C)[nH]c(/C=C2\N=C(c3ccc[nH]3)C=C2OC)c1C`: the growth was 66.9%.

Take `COc1ccc2c(O)c(/C=C3\N=Nc4ncccc43)oc2c1C[C@H]1CCNC[C@H]1F`: the growth was -45.4% (active).

Turning to `COC(=O)[C@]12CC[C@@H](C)[C@H](C)[C@@H]1C1=CC[C@@H]3[C@@]4(C)C/C(=N\O)[C@H](O)[C@@]5(C)COC(=C45)C[C@@]3(C)[C@]1(C)CC2`, the growth was -59.8% (active).

Turning to `N#CCCN1CCN(CCC#N)C1=S`, the growth is 129%.

As for `CCc1c(C)c2cc3nc(NCc4ccccc4)oc3c(C)c2oc1=O`, the growth is 80.6%.

In the case of `O=S(=O)(O)C1(O)CCCCC1`, the growth is 87.6%.

With `CCN(CC)CCOc1ccc(-c2c(-c3ccccc3)c(=O)oc3ccccc23)cc1`, the growth was 107%.

For the compound `O[C@H](c1cc(C(F)(F)F)nc2c(C(F)(F)F)cccc12)[C@@H]1CCCCN1`, the growth was 52.8% and 50.7%.

Consider `CN(C)CCNC(=O)c1cccc(-c2cnc3ccc(-c4ccc5c(c4)OCO5)nn23)c1`, for which the growth was 64.1%.

With `CN(C)C(=S)Sc1ccc([N+](=O)[O-])cc1[N+](=O)[O-]`, the growth is -5.16% (active).

`Cn1ncc2c(Nc3ccc(O)cc3)nc(Cl)nc21`: the growth was 95.1%.

As to `O=C1c2ccccc2C(=O)N1OCc1ccccc1`, the growth was 94.2%.

On to `O=C(c1cccc(C(=O)c2ccc3c4c(cccc24)C(=O)N(c2ccccc2)C3=O)c1)c1ccc2c3c(cccc13)C(=O)N(c1ccccc1)C2=O`, for which the growth is 103%.

On to `CN1C(=O)N(C)C2Nn3c(s/c(=C\c4ccc(C(F)(F)F)cc4)c3=O)=NC21` (configuration not stated), for which the growth is 98.9%.

In the case of `COc1ccccc1/C=N\N=C(N/N=C/c1ccccc1OC)N/N=C/c1ccccc1OC`, the growth is 31.3% and 41.7%.

Take `CCCC1=NNC(=O)C1`: the growth was 95.6%.

`CC(CN(C)C)CN1c2ccccc2CCc2ccccc21` (configuration not stated): the growth is 108%.

On to `Cc1ccc(NC(=O)COC(=O)c2ccc(S(=O)(=O)N3CCCCCC3)cc2)cc1`, for which the growth is 85.9%.

With `COc1cc(-c2cc(/C=C3\CCCCC3=O)[nH]n2)cc(OC)c1OC`, the growth was 97.9%.

`O=CC(O)C(O)C(O)CO` (configuration not stated): the growth is 130% and 91.5%.

On to `COc1ccc2c(O)c(/C=C3\N=Nc4ccccc43)oc2c1C[C@@H]1CCNC[C@H]1F`, for which the growth is 61%.

For the compound `Cc1cc(SCc2ccc(Cl)cc2Cl)nc(SCc2ccc(Cl)cc2Cl)n1`, the growth was 95.6%.
